A short description of assay [1]: Human pregnane X receptor (PXR) small molecule agonists, qHTS cell viability counter screen (AID 1346977). Further: nearly all actives have a fitted effect of over 50% in size. Further: potency means the concentration at half of the fitted maximal effect. As to conditions: PXR-Luc HepG2 viability, CellTiter-Fluor, 24 h; series mostly up to 92.4 µM. Put shortly:
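PXR-Luc HepG2 cells (2,000/well, 5% charcoal-stripped FBS) preincubated 5 hr, then exposed to compounds 24 hr at 37 C. Viability read in the same wells by CellTiter-Fluor fluorescence, reagent added at 23 hr, 1 hr incubation.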
Background: qHTS replaces the single test concentration by a dilution series.

Assay [2] can be described thus: Caspase-3/7 induction in HepG2 cells by small molecules, qHTS assay (AID 1346978). Further: nearly all actives have a fitted effect of over 15% in size. Further: potency means the concentration at half of the fitted maximal effect. Conditions: HepG2 caspase-3/7 activation, Caspase-Glo luminescence, 17 h; series mostly up to 92.4 µM. The gist of the method:
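Wild-type HepG2 cells (2,000/well) were settled 5 h at 37 C, 5% CO2, then exposed to compounds in DMSO for 17 h. Caspase-3/7 activity was read by luminescence 30 min after adding Caspase-Glo 3/7 reagent at room temperature.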

Assay [3] in a line: Caspase-3/7 induction in CHO-K1 cells by small molecules, qHTS cell viability counter screen (AID 1346979). Further: nearly all actives have a fitted effect of over 35% in size. Further: potency means the concentration at half of the fitted maximal effect. Conditions: CellTiter-Fluor fluorescence, 17 h; series mostly up to 92.4 µM. Put shortly:
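Wild-type CHO-K1 cells (1,500/well) treated with compound after 5 h plating; after 16 h at 37C, viability read as CellTiter-Fluor fluorescence following 1 h reagent incubation, in the same wells as the caspase read.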

The nature of assay [4]: Caspase-3/7 induction in CHO-K1 cells by small molecules, qHTS assay (AID 1346980). Further: nearly all actives have a fitted effect of over 15% in size. Further: potency means the concentration at half of the fitted maximal effect. As to conditions: CHO-K1 caspase-3/7 induction, Caspase-Glo luminescence, 17 h; series mostly up to 92.4 µM. The gist of the method:
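Wild-type cells were seeded at 1,500 per well and settled 5 hr at 37 C, 5% CO2, then exposed to DMSO-dissolved compounds for 17 hr. Caspase-Glo 3/7 reagent was added, and luminescence was read after 30min at room temperature.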

A short description of assay [5]: Caspase-3/7 induction in HepG2 cells by small molecules, qHTS cell viability counter screen (AID 1346981). Further: nearly all actives have a fitted effect of over 30% in size. Further: potency means the concentration at half of the fitted maximal effect. Conditions: CellTiter-Fluor fluorescence, 17 h; series mostly up to 92.4 µM. Put shortly: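 Counter screen for cytotoxicity: HepG2 exposed 16 hr to compounds, then CellTiter-Fluor viability signal (fluorescence, 1 hr reagent incubation).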
The target in assay [6] is Nuclear receptor subfamily 1 group I member 2 (Rattus norvegicus) (UniProt Q9R1A7). The assay can be described thus: Rat pregnane X receptor (rPXR) activation by small molecules, qHTS assay (AID 1346983). Further: nearly all actives have a fitted effect of over 20% in size. Conditions: rPXR luciferase reporter cells, One-Glo luminescence, 24 h; stronger effect = higher value. Put shortly:
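Cell-based rPXR luciferase reporter assay, 2,000 cells per well, rested 5hr at 37 C before compound addition in DMSO, then 24 hr at 37 C. One-Glo reagent was added and luminescence read after 30 min at room temperature.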

Assay [7] concerns the target Nuclear receptor subfamily 1 group I member 2 (Homo sapiens) (UniProt O75469). The assay can be described thus: Human pregnane X receptor (PXR) small molecule agonists, qHTS assay (AID 1346982). Further: nearly all actives have a fitted effect of over 35% in size. Further: potency means the concentration at half of the fitted maximal effect. As to conditions: PXR-Luc HepG2, CYP3A4 luciferase reporter, 24 h; series mostly up to 92.4 µM. Put shortly: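 Luminescence (ONE-Glo, 30 min RT) after 24 hr compound exposure of PXR-Luc HepG2 cells; cells rested 5 hr post-plating in 5% charcoal-stripped FBS medium.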

Assay [8] deals with Thyrotropin-releasing hormone receptor (Homo sapiens) (UniProt P34981). Kind of assay: qHTS assay to identify small molecule agonists of the thyrotropin-releasing hormone receptor (TRHR) signaling pathway (AID 1346891; calls by dose curve). Conditions: TRHR-HEK293 calcium fluorescence, agonist mode; series mostly up to 57.6 µM. Put shortly: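 HEK293 cells expressing TRHR plated 18 h at 37 C/5% CO2, calcium dye-loaded 2 h at 37 C, then compound added (agonist mode); kinetic calcium fluorescence read 3 min at 1 s intervals; 15 concentrations in triplicate.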
Thyrotropin-releasing hormone receptor (Homo sapiens), sequence (P34981 whole entry, looked up): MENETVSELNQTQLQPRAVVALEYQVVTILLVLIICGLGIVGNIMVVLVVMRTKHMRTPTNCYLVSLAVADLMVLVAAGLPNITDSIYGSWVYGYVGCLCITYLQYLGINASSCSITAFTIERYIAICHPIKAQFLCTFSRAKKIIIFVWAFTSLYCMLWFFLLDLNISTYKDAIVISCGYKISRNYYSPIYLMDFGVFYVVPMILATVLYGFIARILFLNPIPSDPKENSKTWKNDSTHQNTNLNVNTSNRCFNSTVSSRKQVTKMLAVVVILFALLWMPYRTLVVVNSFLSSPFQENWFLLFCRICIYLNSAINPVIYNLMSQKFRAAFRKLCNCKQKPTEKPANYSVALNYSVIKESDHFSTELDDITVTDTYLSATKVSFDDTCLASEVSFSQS

In assay [9] the target is Nuclear receptor subfamily 1 group I member 2 (Homo sapiens) (UniProt O75469). Kind of assay: CYP3A4 induction through human pregnane X receptor (PXR) by small molecules, qHTS assay (AID 1346984). Further: nearly all actives have a fitted effect of over 40% in size. Conditions: DPX-2 HepG2 PXR, CYP3A4-luciferin luminescence, 24 h; series mostly up to 46.1 µM. The gist of the method:
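DPX-2 reporter cells; 24h cpd, 37C; Luciferin-IPA 3uM final x3h; One-Glo 30 min RT; lumi read.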

The target is the same in assay [10]. Kind of assay: Human pregnane X receptor (PXR) activation by small molecules, qHTS assay (AID 1346985). Further: nearly all actives have a fitted effect of over 40% in size. Conditions: DPX-2 HepG2 CYP3A4-luciferase, 24 h; series mostly up to 38.3 µM. Put shortly: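 DPX-2 cells (HepG2 co-transfected with a PXR response element and a CYP3A4-promoter luciferase construct) were seeded at 2,000 per well, rested 5 hr at 37C, then exposed to DMSO-dissolved compounds for 24 hr. Activation was read as luciferase luminescence.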

Where “and” joins values, the source holds several entries; their conditions need not be identical. Equal values may be shown once. Results filed as inconclusive are left out. Some compounds were tested as several samples or in several runs, with calls that do not always agree. Calls of active or inactive are those of the source. Unless noted, the call rests on the fitted dose curve; in most records, active means well fitted curve in the direction sought with a large enough effect in the repeat runs; inconclusive means weak or mixed curves; inactive means no such curve, though single readings can be large; an effect the other way counts as inactive or inconclusive.
On the % scale 0 is the no-effect control and ±100 the full control effect.

Nuclear receptor subfamily 1 group I member 2 (Homo sapiens), sequence (O75469 whole entry, looked up): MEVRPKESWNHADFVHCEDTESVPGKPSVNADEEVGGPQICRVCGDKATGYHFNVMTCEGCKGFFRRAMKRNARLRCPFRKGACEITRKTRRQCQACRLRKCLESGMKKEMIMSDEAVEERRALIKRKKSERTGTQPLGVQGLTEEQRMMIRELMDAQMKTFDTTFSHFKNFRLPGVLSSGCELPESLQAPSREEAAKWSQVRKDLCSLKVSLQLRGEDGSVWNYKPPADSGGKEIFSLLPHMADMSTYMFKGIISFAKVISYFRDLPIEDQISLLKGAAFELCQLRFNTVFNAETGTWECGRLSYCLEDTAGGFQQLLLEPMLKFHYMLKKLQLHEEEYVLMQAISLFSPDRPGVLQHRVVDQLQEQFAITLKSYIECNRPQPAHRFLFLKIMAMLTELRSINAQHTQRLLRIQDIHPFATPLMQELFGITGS
Nuclear receptor subfamily 1 group I member 2 (Rattus norvegicus), sequence (Q9R1A7 whole entry, looked up): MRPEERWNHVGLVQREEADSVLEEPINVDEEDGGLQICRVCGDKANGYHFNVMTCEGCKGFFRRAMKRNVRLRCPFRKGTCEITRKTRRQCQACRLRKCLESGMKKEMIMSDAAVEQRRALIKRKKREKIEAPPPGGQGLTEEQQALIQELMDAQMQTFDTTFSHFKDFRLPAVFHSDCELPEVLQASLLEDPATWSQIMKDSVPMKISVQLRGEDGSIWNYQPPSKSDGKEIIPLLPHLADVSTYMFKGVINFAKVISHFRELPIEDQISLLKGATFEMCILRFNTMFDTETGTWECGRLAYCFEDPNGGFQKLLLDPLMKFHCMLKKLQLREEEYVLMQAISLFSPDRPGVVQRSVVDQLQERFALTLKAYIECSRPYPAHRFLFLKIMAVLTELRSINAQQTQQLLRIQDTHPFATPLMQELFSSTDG

As for `Oc1cc(Cl)ccc1Oc1ccc(Cl)cc1Cl`, the Potency was 31.4 µM (active) and 29.8 µM (active) in [1]; 64.4 µM (active) and inactive in assay [2]; 28.8 µM (active) and 26.6 µM (active) in assay [3]; 59.1 µM (active) and inactive in assay [4]; 44.3 µM (active) in assay [5]. Further, the max activation in assay [6] was -0.85% (inactive).

Regarding `CCOC(=S)S`, the Potency entry in assay [1], in assay [2] and in [5] was “inactive” in each case. Also, the Potency was 61.1 µM (active) and 23.1 µM (active) in assay [3]; 61.1 µM (active) in [4].

As to `O=C(O)CC[N+](=O)[O-]`, the Potency result in [1], in assay [2], in assay [3], in assay [4], in [5] and in assay [7] was “inactive” in each case.

Take `CC1(C)C(C=C(Cl)Cl)C1C(=O)OC(C#N)c1cccc(Oc2ccccc2)c1` (configuration not stated): the Potency entry in [8], in assay [1], in assay [2] and in assay [5] was “inactive” in each case. For the same molecule, the Potency in assay [7] is 2.73 µM (active).

For the molecule `c1nc[nH]n1`, the Potency entry in [1], in [2], in assay [3], in assay [5] and in assay [7] was “inactive” throughout.

On to `CC(C)c1ccc(CO)cc1`, for which the Potency entry in [1], in assay [2], in assay [3], in [4], in assay [5] and in [7] was “inactive” throughout.

As for `C[C@]12CCC(=O)C(O)=C1CC[C@@H]1[C@@H]2CC[C@]2(C)C(=O)CC[C@@H]12`, the Potency entry in assay [1], in [2], in [3], in assay [4] and in assay [5] was “inactive” in each case. For the same molecule, the Potency in assay [7] was 54.5 µM (active) and inactive. For the same molecule, the max activation in assay [6] was -2.61% (inactive). Moreover, the result in assay [9] and in assay [10] was inactive.
